Counter-ions that a name gives are not always drawn.
Test system: primary human hepatic stellate cells (donor 1)
Test: ACTA2 mRNA fold change vs DMSO (normalised to PSMB2); higher = more ACTA2 expression
Conditions: 48 h
Description: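 Secondary qRT-PCR screen in primary human HSCs (donor 1), 384-well plates, with compounds dispensed in quadruplicate and incubated for 48 h. Cells-to-CT lysates were used for multiplexed TaqMan qPCR of ACTA2 or COL1A1 with PSMB2 as reference. Fold changes versus DMSO come from a linear model (Ct_gene ~ Ct_PSMB2 + plate + chemical). A hit is defined as COL1A1 and ACTA2 FC <0.5 (FDR <0.05) with PSMB2 between 0.2 and 2.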

| Structure (SMILES) | ACTA2 mRNA fold change |
| --- | --- |
| NC[C@@H]1O[C@H](C23CC4CC(CC(C4)C2)C3)Cc2c1ccc(O)c2O (33.3333 µM) | 0.309 |
| Cc1ccc2c(c1)c1c3n2CCNC3CCC1 (stereo not given) [Pirlindole mesylate] (20.6667 µM) | 0.712 |
| Cc1cc(C(=O)Nc2cc(Nc3ccc4c(/C=C/c5ccccn5)n[nH]c4c3)ccc2F)n(C)n1 (33.3333 µM) | 0.469 |
| CCN1CCC(n2cc(CNc3cc(Cl)c4ncc(C#N)c(Nc5ccc(F)c(Cl)c5)c4c3)nn2)CC1 (33.3333 µM) | 0.0712 |
| CS(=O)(=O)CCNCc1ccc(-c2ccc3ncnc(Nc4ccc(OCc5cccc(F)c5)c(Cl)c4)c3c2)o1 (6.66667 µM) | 1.05 |
| CSc1ccc2c(c1)C(N1CCN(C)CC1)Cc1ccccc1S2 (stereo not given) [Methiothepin maleate] (33.3333 µM) | 0.00993 |
| CCC/C=C\C=C/C(=O)N[C@@H](CC(N)=O)C(=O)NC(CC(N)=O)C(=O)N[C@@H](C(=O)N[C@H](CCCN)C(=O)N[C@@H](C(=O)N[C@@H](C(=O)N[C@@H](C(=O)N[C@H](C(=O)N[C@@H](Cc1ccccc1)C(=O)N[C@H](CCCN)C(=O)NC(C(=O)N[C@H](C(=O)NC(C(=O)NCC(=O)N[C@@H](CC(C)C)C(=O)N[C@H](C)C(=O)NC(C(=O)O)C1CCC(O)C(Cl)C1)C1CCC(O)CC1)[C@H](C)O)C1CCC(O)CC1)[C@H](C)O)C1CCC(O)CC1)C1CCC(O)CC1)[C@H](C)O)C1CCC(O)CC1 (stereo not given in full) (33.3333 µM) | 0.502 |
| COC(=O)N[C@H](C(=O)N1CCC[C@H]1c1ncc(-c2ccc(-c3ccc(-c4cnc([C@@H]5CCCN5C(=O)[C@@H](NC(=O)OC)C(C)C)[nH]4)cc3)cc2)[nH]1)C(C)C (33.3333 µM) | 0.0331 |
| Cn1cc(C2=C(c3ccc(Cl)cc3Cl)C(=O)NC2=O)c2ccccc21 (33.3333 µM) | 0.332 |
| Cc1cc(Nc2cc(N3CCN(C)CC3)nc(/C=C/c3ccccc3)n2)n[nH]1 (11.1 µM) | 0.703 |
| C#C[C@]1(O)CC[C@H]2[C@@H]3CCC4=Cc5oncc5C[C@]4(C)[C@H]3CC[C@@]21C [Danazol] (33.3333 µM) | 0.0332 |
| Clc1ccccc1CNCC1CCC(CNCc2ccccc2Cl)CC1 (stereo not given) (33.3333 µM) | 0.0214 |
| CNCc1ccc(-c2cc(-c3nc(-c4ccc(S(=O)(=O)C(C)C)cc4)cnc3N)on2)cc1 (11.1 µM) | 0.0206 |
| NS(=O)(=O)C#Cc1ccccc1 [Pifithrin->m] (33.3333 µM) | 0.0598 |
| CCCCCCCCCCCCCCCCn1cc[n+](Cc2ccccc2)c1C (11.1 µM) | 0.0378 |
| Cc1cnc(-c2cnc(NCCNc3ccc(C#N)cn3)nc2-c2ccc(Cl)cc2Cl)[nH]1 (33.3333 µM) | 0.259 |
| CCOC(=O)C1=C(COCCN)NC(C)=C(C(=O)OC)C1c1ccccc1Cl (stereo not given) (33.3333 µM) | 0.084 |
| O=C1NC(=O)/C(=C/c2ccc(-c3ccc(F)cc3O)o2)S1 (33.3333 µM) | 0.0492 |
| CC1(C)CC(=O)c2c(C(F)(F)F)nn(-c3ccc(C(N)=O)c(N[C@H]4CC[C@H](OC(=O)CN)CC4)c3)c2C1 (33.3333 µM) | 0.967 |
| O=C(c1ccc(/C=C/c2n[nH]c3ccccc23)cc1)N1CCNCC1 (33.3333 µM) | 0.0375 |

| Structure (SMILES) | ACTA2 mRNA fold change |
| --- | --- |
| C[C@@H]1CN(CCCn2c3ccccc3c3ccccc32)C[C@H](C)N1 [Rimcazole dihydrochloride] (33.3333 µM) | 0.0478 |
| Cc1ccc(-c2ccc3c(ccc4sc5c(c43)NC[C@@H](C)NC5=O)n2)cn1 (33.3333 µM) | 1.65 |
| c1cc(OCCN2CCCCC2)cc(-c2n[nH]c3ccc(-c4nnc[nH]4)cc23)c1 (33.3333 µM) | 0.0437 |
| Clc1ccc(C2(c3ccc(-c4cn[nH]c4)cc3)CCNCC2)cc1 (33.3333 µM) | 0.0459 |
| COc1cc2nc(N3CCCN(C)CC3)nc(NC3CCN(Cc4ccccc4)CC3)c2cc1OC (3.33333 µM) | 0.0176 |
| CC(C)(C)c1cc(NC(=O)Nc2ccc(-c3cn4c(n3)sc3cc(OCCN5CCOCC5)ccc34)cc2)no1 [Quizartinib  (AC220)] (11.1 µM) | 0.258 |
| CC(/C=C/C(=O)NO)=C\[C@@H](C)C(=O)c1ccc(N(C)C)cc1 [Trichostatin A] (3.33333 µM) | 0.0381 |
| COc1ccc(NS(=O)(=O)c2sc3ccc(Cl)cc3c2C)cc1N1CCNCC1 (33.3333 µM) | 0.0163 |
| Cc1[nH]c(/C=C2\C(=O)Nc3ccc(S(=O)(=O)N(C)c4cccc(Cl)c4)cc32)c(C)c1C(=O)N1CCN(C)CC1 (33.3333 µM) | 0.425 |
| CN1CCCN(C(c2ccccc2)c2ccc(Cl)cc2)CC1 (stereo not given) [Homochlorcyclizine dihydrochloride] (33.3333 µM) | 0.0102 |
| CNCCCC12CCC(c3ccccc31)c1ccccc12 [Maprotiline hydrochloride] (33.3333 µM) | 0.0243 |
| CNCc1ccc(-c2[nH]c3cc(F)cc4c3c2CCNC4=O)cc1 (33.3333 µM) | 0.864 |
| NC(N)=NC(=O)c1nc(Cl)c(N2CCCCCC2)nc1N [5-(N,N-hexamethylene)amiloride] (33.3333 µM) | 0.0262 |
| CCN(CC)CCOc1ccc(Cc2ccccc2)cc1 [DPPE fumarate] (33.3333 µM) | 0.397 |
| CN1CCC(CNc2ccc3ncc(-c4cccc(OC(F)(F)F)c4)n3n2)CC1 (6.66667 µM) | 1.23 |
| CCNC(=O)c1noc(-c2cc(C(C)C)c(O)cc2O)c1-c1ccc(CN2CCOCC2)cc1 (11.1 µM) | 1.19 |
| OCCN1CCN(CCCN2c3ccccc3Sc3ccc(C(F)(F)F)cc32)CC1 (33.3333 µM) | 0.0188 |
| C[C@@H](CN1CCC(n2c(=O)[nH]c3cc(Cl)ccc32)CC1)NC(=O)c1ccc2ccccc2c1 (33.3333 µM) | 0.045 |
| CN1CCN2c3ccccc3Cc3ccccc3C2C1 (stereo not given) [Mianserin hcl] (25.2333 µM) | 0.899 |
| CNCc1ccc(C)c(NC(=O)c2ccc(Nc3nc(-c4ccccc4)c4ccccc4n3)cc2)c1 (33.3333 µM) | 0.0244 |

From the supplement of paper PMC9135407
